A selection: hits, their analogues and other compounds. The true share with any hit is near 1.7%.
KCNH2 3.1 inh = inhibitors of human KCNH2 3.1 potassium channel isoform; AID 720553; activity change, % (tested at about 1.8 µM); U2OS KCNH2 3.1, thallium flux FluxOr; active compounds read low; actives 0.95% (n = 340,000);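 active = maximum activity change below -70%; inconclusive = maximum activity change from -70% to -50%; inactive = maximum activity change above -50%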;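 also: thallium influx rate constant from kinetic fluorescence after stimulation buffer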
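Steps: virus added to U2OS suspension (4 h, RT, dark); medium with 10% FBS added, cells plated, 37 C overnight; FluxOr/Red40 loading buffer 45 min RT; stimulation buffer, 2 min kinetic read; rate constant normalized.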
Akt phos inh = Akt phosphorylation inhibition; Neuro2A IGF-stimulated pAkt S473 HTRF, 20 min; active compounds read low; activity change, % for hits at 50 µM; actives 0.32% (n = 360,000); AID 651550; in the data active = activity change below about -80%; inconclusive = mostly about -51% to -80%
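Single-point screen (50 µM final compound) in Neuro2A cells stimulated 20 min with 6 nM IGF at 37 deg C. After lysis, Ser473-phosphorylated Akt read by HTRF (ex 330 nm, em 615/665 nm) as the 665/615 ratio.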
KCNH2 WT inh = blocks the wildtype human KCNH2 potassium channel | activity change, % at 1.84 µM | U2OS, BacMam KCNH2, thallium flux FluxOr; active compounds read low | Q12809 | actives 0.37% (n = 340,000);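 active = maximum activity change below -70%; inconclusive = maximum activity change between -70% and -50%; inactive = maximum activity change above -50%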
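U2OS cells transduced with wild-type KCNH2 virus are loaded with FluxOr dye for 45 min, and thallium flux is measured in kinetic reads before and after stimulation buffer. Rate constants are normalized to DMSO controls.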
RXFP1 agonist = agonists of human relaxin receptor RXFP1. actives 0.3% (n = 370,000). HEK293T-RXFP1 cAMP TR-FRET, 30 min; response scale: percent of porcine relaxin response, buffer zero. Potency, µM (highest dose often 57.5 µM), inactives show top-dose activation, hits mostly activators. Q9HBX9; active = well fitted activation curve with a large enough effect; inconclusive = small, poorly fitted or top-dose-only effect; also: potency is read from the fitted curve at half-maximal effect; nearly all actives have a fitted effect of over 60% in size
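HEK293 cells stably expressing RXFP1, treated 30 min at 37C with compounds plus PDE4 inhibitor Ro 20174; cAMP measured by HTRF TR-FRET. Normalized to buffer and 29 nM porcine relaxin; EC50 by Hill fit.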
RXFP1 antagonist = antagonists of human relaxin receptor RXFP1; Q9HBX9; HEK293-RXFP1, relaxin-stimulated cAMP HTRF, 30 min; active compounds read low; activity change, negative = inhibition, % at 57.5 µM; actives 0.59% (n = 350,000);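 active = activity change of -60% or lower, but not beyond a set lower limit; inconclusive = change between -60% and -40%, or beyond the set limit; inactive = change above -40%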
* marks the source's active call; other numbers are inactive results; i = inactive; ? = inconclusive; · = no result shown; ! = a repeat was not active. % is scaled to controls: 0 for no effect and ±100 for the full control effect.

SMILES	KCNH2 3.1 inh	Akt phos inh	KCNH2 WT inh	RXFP1 agonist	RXFP1 antagonist
CCOC(=O)C1CCN(c2ncnc3c2c(-c2ccccc2)cn3-c2ccc(C)c(Cl)c2)CC1	·	·	·	15.5%	10.0
[2H]C(CCOS(N)(=O)=O)c1ccc(C(C)(C)C)cc1 (stereo not drawn)	·	i	·	-1.1%	·
Cc1cccc(NC(=O)CCN2CCN(C/C=C/c3ccccc3)CC2)c1	-90.6*	i	15.1	2.4%	-7.7
CCN(CC)C(=O)C1CCCN(C/C(C)=C/c2ccccc2)C1 (stereo not drawn)	8.5	i	7.3	0.4%	12.6
COc1ccc(N(CC(=O)NCCOc2ccccc2)S(=O)(=O)c2ccc(C)cc2)cc1	-34.2	i	21.5	-1.6%	-61.7*
O=C(CN1CCN(Cc2ccc3c(c2)OCO3)CC1)Nc1ccc(F)cc1	-84.1*	i	-14.5	-0.3%	·
Nc1nc(CN2CCN(C(c3ccccc3)c3ccccc3)CC2)nc(Nc2ccccc2)n1	-98.1*	i	-24.6	0.1%	-33.5
CCC(C)(C)C(=O)Nc1cc([N+](=O)[O-])ccc1F	-175.5*	i	-249.7*	-0.7%	5.4
CC(O)(CS(=O)(=O)Cc1ccccc1)c1ccc(Cl)cc1 (stereo not drawn)	28.9	i	-9.4	7.1%	-0.2
Cc1cccc(-n2ncc3c(NCc4cccnc4)ncnc32)c1	-102.0*	i	-12.6	0.0%	·
CC1CCC(CN2C(Nc3ccccc3)=NC[C@@H]2Cc2ccccc2)CC1 (stereo partly drawn)	-91.0*	i	8.4	·	·
NC(=S)N/N=C/c1ccc(/C=N/NC(N)=S)cc1	18.0	i	4.1	-0.8%	-5.4
CCn1ccnc1CN1CCC(CO)(CCOc2ccccc2)CC1	-7.3	i	11.7	0.6%	-35.8
CC(=O)OCC1=C(C(=O)O)N2C(=O)[C@@H](NC(=O)CSc3ccncc3)[C@H]2SC1	2.1	i	-0.7	2.0%	-91.6*!
O=C1NCCCCC1NC1CC(=O)N(c2ccccc2)C1=O (stereo not drawn)	-20.2	·	15.5	1.0%	-20.9
CCOc1ccccc1NC(=O)C(c1ccccc1)N1CCN(CC(=O)N2CCCC2)CC1 (stereo not drawn)	-72.1*	i	-29.8	·	5.9
CCOc1ccccc1NC(=S)NCCc1ccc(F)cc1	-0.4	i	-4.5	1.1%	-0.5
O=C(NC(CC(=O)N1CCN(c2ccc([N+](=O)[O-])cc2)CC1)c1ccccc1)c1ccccc1Cl (stereo not drawn)	-106.8*	i	-117.0*	-0.7%	-8.4
CCOC(=O)C(C)Sc1nc2c(c(=O)[nH]c(=O)n2C)n1CCc1ccccc1 (stereo not drawn)	-32.9	-102.6%*	28.6	0.2%	-2.3
Cc1ccc(C)c(NC(=O)C(c2ccccc2)N2CCN(CC(=O)N3CCOCC3)CC2)c1 (stereo not drawn)	-89.0*	i	-35.8	·	4.4
CC(NC(=O)CSc1ncccn1)c1ccc2c(c1)OCO2 (stereo not drawn)	-1.9	i	4.2	·	-5.3
CCN(CC(=O)Nc1ccc(OC)cc1)C(=O)CCS(=O)(=O)c1ccc(C)cc1	-12.7	i	-8.4	1.3%	0.5
OCC1(CCOc2ccccc2)CCN(Cc2ccc3c(c2)OCCO3)CC1	-47.5	i	5.0	2.8%	-3.8
O=C(CCN1CCCCC1)N1CCc2c([nH]c3ccccc23)C1c1cccnc1 (stereo not drawn)	-72.5*	i	?	·	-5.3
COc1ccc(C(=O)NCCCC2CCCC2)cc1OC1CCN(C(C)C)CC1	-93.8*	i	45.2	·	-3.8
C[C@@H](O[C@H]1OCCN(Cc2n[nH]c(=O)[nH]2)[C@H]1c1ccc(F)cc1)c1cc(C(F)(F)F)cc(C(F)(F)F)c1	·	·	·	·	-60.1*
O=C(CSc1nc2ccccc2c(=O)n1Cc1ccco1)N1CCCCCC1	-80.5*	i	-7.6	-3.4%	-17.4
CCn1c(C)nc2cc(C(=O)NNC(=S)Nc3ccccc3)ccc21	1.0	i	-11.6	3.1%	2.7
COc1cc(OC)cc(-c2nnc(NC(=O)CCS(=O)(=O)c3ccccc3)o2)c1	-11.0	i	0.6	-1.3%	-15.2
